Results from PubChem BioAssay (Tox21).
Results filed as inconclusive are left out. Active and inactive are the calls of the source. Unless noted, calls follow the shape of the dose curve; as a rule, active = well fitted curve in the direction sought with a large enough effect in the repeat runs; inconclusive = weak or mixed curves; inactive = no such curve, though single readings can be large; an effect the other way counts as inactive or inconclusive.

Legend:
[1] = qHTS assay to identify small molecule antagonists of the thyroid receptor (TR) signaling pathway - cell viability counter screen (AID 743064); also: nearly all actives have a fitted effect of over 50% in size
How it was run: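 Same-well viability check: GH3.TRE-Luc cells stimulated with 1 nM T3 alongside test compound for 23.5 h, followed by CellTiter-Fluor fluorescence.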

[2] = qHTS assay to identify small molecule antagonists of the thyroid receptor (TR) signaling pathway (AID 743065); also: series mostly up to about 70 µM; nearly all actives have a fitted effect of over 55% in size
How it was run: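 Antagonism measured as loss of luciferase signal in GH3 cells stably carrying a TRE-luciferase reporter, co-treated with compound and T3 (1 nM final) for 23.5 h at 37 C. Viability was read in the same well by CellTiter-Fluor.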

[3] = test system: thyroid hormone receptor (rat, GH3 cells); assay: qHTS assay to identify small molecule agonists of the thyroid receptor (TR) signaling pathway (AID 743066; calls by dose curve)
[4] = biological target: Estrogen receptor (Homo sapiens) (UniProt P03372); assay: qHTS assay to identify small molecule antagonists of the estrogen receptor alpha (ER-alpha) signaling pathway (AID 743069; active = well fitted curve in the direction sought with a large enough effect in the signal ratio in the repeat runs, not every such curve was filed as active; the % refers to the signal ratio)
Estrogen receptor (Homo sapiens), sequence (P03372 whole entry, looked up): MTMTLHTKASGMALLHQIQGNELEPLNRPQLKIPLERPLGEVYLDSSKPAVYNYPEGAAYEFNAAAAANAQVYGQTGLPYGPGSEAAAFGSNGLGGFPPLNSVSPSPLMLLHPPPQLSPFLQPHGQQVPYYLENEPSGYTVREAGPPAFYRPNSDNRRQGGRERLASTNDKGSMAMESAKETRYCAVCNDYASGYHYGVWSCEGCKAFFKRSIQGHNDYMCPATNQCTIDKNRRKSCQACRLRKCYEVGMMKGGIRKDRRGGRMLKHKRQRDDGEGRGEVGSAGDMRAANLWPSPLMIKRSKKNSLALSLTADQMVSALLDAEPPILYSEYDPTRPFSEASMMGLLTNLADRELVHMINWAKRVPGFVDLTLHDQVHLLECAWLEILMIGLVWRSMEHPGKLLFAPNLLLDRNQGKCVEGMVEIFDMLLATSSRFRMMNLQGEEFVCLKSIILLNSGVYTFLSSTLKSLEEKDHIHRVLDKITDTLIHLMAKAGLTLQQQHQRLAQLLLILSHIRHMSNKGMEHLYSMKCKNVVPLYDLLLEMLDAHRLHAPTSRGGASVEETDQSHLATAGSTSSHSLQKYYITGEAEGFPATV
How it was run: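 ER-alpha-UAS-bla GripTite HEK293 line; 2% charcoal-stripped FBS overnight; plated, 4 hr 37C/5% CO2; cpd in DMSO + 17beta-estradiol, 18 hr 37C; LiveBLAzer B/G FRET substrate 2 hr RT; fluorescence intensity.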

[5] = qHTS assay to identify small molecule antagonists of the estrogen receptor alpha (ER-alpha) signaling pathway - cell viability counter screen (AID 743074; calls by dose curve;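 also: HEK293 cells carrying ER-alpha-UAS-bla reporter stimulated with 17beta-estradiol; nearly all actives have a fitted effect of over 45% in size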)
[6] = biological target: Estrogen receptor (Homo sapiens) (UniProt P03372); assay: qHTS assay to identify small molecule agonists of the estrogen receptor alpha (ER-alpha) signaling pathway (AID 743075; calls by dose curve;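 also: HEK293 GripTite cells with ER-alpha and UAS-driven beta-lactamase reporter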)
[7] = biological target: Estrogen receptor (Homo sapiens) (UniProt P03372); assay: qHTS assay to identify small molecule agonists of the estrogen receptor alpha (ER-alpha) signaling pathway using the BG1 cell line (AID 743079); also: nearly all actives have a fitted effect of over 20% in size
[8] = qHTS assay to identify small molecule antagonists of the estrogen receptor alpha (ER-alpha) signaling pathway using the BG1 cell line (AID 743080; calls by dose curve;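 also: BG1 cells stimulated with 17beta-estradiol alongside compound; series mostly up to about 70 µM; nearly all actives have a fitted effect of over 25% in size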)
How it was run: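 Seeding, 24 h rest, compound transfer from DMSO, 17beta-estradiol addition, 21.5 h incubation, CellTiter-Fluor (30 min, 37 C), then ONE-Glo (30 min, room temperature): this sequence was run on BG1-Luc-4E2 reporter cells.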

[9] = qHTS assay to identify small molecule antagonists of the estrogen receptor alpha (ER-alpha) signaling pathway using the BG1 cell line - cell viability counter screen (AID 743081);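 also: compound given together with 17beta-estradiol as the ER stimulus; series mostly up to about 70 µM; nearly all actives have a fitted effect of over 45% in size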
Aromatase (Homo sapiens) = Aromatase (Homo sapiens) (UniProt P11511); assay: qHTS assay to identify aromatase inhibitors (AID 743083); also: series mostly up to about 70 µM; nearly all actives have a fitted effect of over 55% in size
Aromatase (Homo sapiens), sequence (P11511 whole entry, looked up): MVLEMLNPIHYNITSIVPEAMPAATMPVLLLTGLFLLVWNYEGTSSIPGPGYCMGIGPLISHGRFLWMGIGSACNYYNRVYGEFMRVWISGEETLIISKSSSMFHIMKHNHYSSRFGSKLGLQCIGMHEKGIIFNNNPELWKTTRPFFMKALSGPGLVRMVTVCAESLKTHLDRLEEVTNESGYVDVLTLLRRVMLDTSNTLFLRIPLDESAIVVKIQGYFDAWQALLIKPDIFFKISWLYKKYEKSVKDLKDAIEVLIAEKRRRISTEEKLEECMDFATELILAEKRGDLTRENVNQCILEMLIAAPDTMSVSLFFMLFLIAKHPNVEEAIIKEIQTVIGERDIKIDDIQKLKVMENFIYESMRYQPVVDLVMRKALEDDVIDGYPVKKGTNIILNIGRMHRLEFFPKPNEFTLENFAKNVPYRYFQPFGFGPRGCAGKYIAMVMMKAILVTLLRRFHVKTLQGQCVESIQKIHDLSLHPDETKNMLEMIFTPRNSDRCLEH

[10] = qHTS assay to identify aromatase inhibitors - cell viability counter screen (AID 743084);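 also: cells stimulated with testosterone during compound exposure; nearly all actives have a fitted effect of over 55% in size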
[11] = biological target: Aryl hydrocarbon receptor (Homo sapiens) (UniProt P35869); assay: qHTS assay to identify small molecule that activate the aryl hydrocarbon receptor (AhR) signaling pathway (AID 743085);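 also: HG2L7.5c1 human HepG2 liver cells with stably integrated DRE-driven firefly reporter; series mostly up to about 70 µM; nearly all actives have a fitted effect of over 15% in size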
Aryl hydrocarbon receptor (Homo sapiens), sequence (P35869 whole entry, looked up): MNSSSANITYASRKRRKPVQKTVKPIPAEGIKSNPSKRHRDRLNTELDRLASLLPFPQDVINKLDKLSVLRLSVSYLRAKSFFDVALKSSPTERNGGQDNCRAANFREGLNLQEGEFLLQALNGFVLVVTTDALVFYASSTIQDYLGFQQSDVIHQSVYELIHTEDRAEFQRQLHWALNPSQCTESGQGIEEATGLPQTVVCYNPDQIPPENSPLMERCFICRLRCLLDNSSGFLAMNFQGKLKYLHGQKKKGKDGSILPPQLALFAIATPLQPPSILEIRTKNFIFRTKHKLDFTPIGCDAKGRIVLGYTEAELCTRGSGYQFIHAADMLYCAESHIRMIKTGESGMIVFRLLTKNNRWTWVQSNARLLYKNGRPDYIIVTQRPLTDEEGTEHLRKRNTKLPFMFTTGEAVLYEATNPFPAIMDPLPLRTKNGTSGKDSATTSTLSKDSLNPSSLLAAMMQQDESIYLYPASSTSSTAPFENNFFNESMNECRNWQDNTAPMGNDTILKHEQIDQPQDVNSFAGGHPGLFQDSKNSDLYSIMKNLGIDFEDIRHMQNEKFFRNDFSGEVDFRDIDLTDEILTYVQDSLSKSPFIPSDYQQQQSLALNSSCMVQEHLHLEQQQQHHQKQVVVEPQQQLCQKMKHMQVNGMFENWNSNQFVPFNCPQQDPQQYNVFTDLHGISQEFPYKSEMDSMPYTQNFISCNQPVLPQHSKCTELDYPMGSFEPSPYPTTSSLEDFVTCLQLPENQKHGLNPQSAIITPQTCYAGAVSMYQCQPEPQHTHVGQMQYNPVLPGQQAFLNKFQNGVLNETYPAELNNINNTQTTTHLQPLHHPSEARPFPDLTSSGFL
How it was run: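 Reporter assay in engineered HepG2 line HG2L7.5c1, whose plasmid carries twenty dioxin responsive elements upstream of firefly luciferase. Treatment lasted 24 h at 37C; ONE-Glo luminescence gauged induction.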

[12] = qHTS assay to identify small molecule that activate the aryl hydrocarbon receptor (AhR) signaling pathway - cell viability counter screen (AID 743086);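 also: HepG2 liver cells carrying the AhR DRE luciferase reporter; series mostly up to about 70 µM; nearly all actives have a fitted effect of over 45% in size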
How it was run: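 Cytotoxicity counter screen: CellTiter-Fluor signal (30 min, 37 C) in 4000 HepG2 cells/well carrying the DRE-luciferase reporter, following 24 h compound exposure at 37 C.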

[13] = biological target: Peroxisome proliferator-activated receptor gamma (Homo sapiens) (UniProt P37231); assay: qHTS assay to identify small molecule agonists of the peroxisome proliferator-activated receptor gamma (PPARg) signaling pathway (AID 743094; active = well fitted activation curve with a large enough effect in the signal ratio in the repeat runs, not every such curve was filed as active; the % refers to the signal ratio)
Peroxisome proliferator-activated receptor gamma (Homo sapiens), sequence (P37231 whole entry, looked up): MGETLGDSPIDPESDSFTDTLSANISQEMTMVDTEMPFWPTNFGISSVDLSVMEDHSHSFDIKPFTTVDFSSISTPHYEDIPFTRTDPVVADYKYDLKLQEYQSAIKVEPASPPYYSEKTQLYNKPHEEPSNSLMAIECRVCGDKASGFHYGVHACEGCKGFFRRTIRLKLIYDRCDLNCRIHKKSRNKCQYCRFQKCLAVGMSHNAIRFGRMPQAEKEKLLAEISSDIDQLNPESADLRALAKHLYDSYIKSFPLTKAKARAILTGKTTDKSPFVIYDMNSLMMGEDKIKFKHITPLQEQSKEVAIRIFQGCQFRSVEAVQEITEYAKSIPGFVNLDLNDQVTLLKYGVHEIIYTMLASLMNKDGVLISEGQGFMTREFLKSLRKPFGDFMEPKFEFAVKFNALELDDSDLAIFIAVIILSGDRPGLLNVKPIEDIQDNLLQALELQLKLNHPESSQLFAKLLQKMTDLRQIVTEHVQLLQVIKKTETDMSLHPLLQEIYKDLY
How it was run: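 Beta-lactamase FRET fluorescence was the read-out after a 1 h room-temperature substrate step, following 17 h compound treatment at 37C of HEK293H cells expressing a UAS-driven bla reporter responsive to PPARg.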

[14] = biological target: Peroxisome proliferator-activated receptor gamma (Homo sapiens) (UniProt P37231); assay: qHTS assay to identify small molecule antagonists of the peroxisome proliferator-activated receptor gamma (PPARg) signaling pathway (AID 743191; calls by dose curve; also: series mostly up to about 63 µM; nearly all actives have a fitted effect of over 30% in size)
How it was run: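 Beta-lactamase reporter under UAS control in HEK293H PPARg-bla cells; compound treatment 17 h at 37C. Read-out: fluorescence intensity after 1 h room-temperature incubation with LiveBLAzer B/G FRET substrate.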

[15] = qHTS assay to identify small molecule antagonists of the peroxisome proliferator-activated receptor gamma (PPARg) signaling pathway - cell viability counter screen (AID 743194); also: nearly all actives have a fitted effect of over 55% in size
How it was run: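 Viability was measured as CellTiter-Glo luminescence in GeneBLAzer PPARg UAS-bla HEK293H cells. These cells had been exposed 17 h at 37 C to compounds together with rosiglitazone at 50 nM final, with the beta-lactamase readout taken in the same wells.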

[16] = qHTS assay for small molecule agonists of the antioxidant response element (ARE) signaling pathway (AID 743202; active = well fitted activation curve with a large enough effect in the signal ratio in the repeat runs, not every such curve was filed as active; the % refers to the signal ratio)
How it was run: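 Quantitative high-throughput format in HepG2 cells bearing an integrated ARE-beta-lactamase reporter. Compound exposure lasted 16 h at 37 C, and fluorescence was read 2 h after adding LiveBLAzer B/G substrate at room temperature.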

[17] = qHTS assay for small molecule agonists of the antioxidant response element (ARE) signaling pathway - cell viability counter screen (AID 743203; calls by dose curve; also: nearly all actives have a fitted effect of over 55% in size)
How it was run: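 HepG2 cells carrying ARE-driven beta-lactamase; 2,000 cells/well; 5 hrs plating; compound pinned from DMSO; 16 hrs 37C/5% CO2; CellTiter-Glo added; 30 min RT; luminescence.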

[18] = qHTS assay for small molecule activators of the heat shock response signaling pathway - cell viability counter screen (AID 743209); also: nearly all actives have a fitted effect of over 50% in size
How it was run: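 Luminescence from CellTiter-Glo, added after the beta-lactamase FRET read, gave the viability signal. Cells were HSE-bla HeLa treated with DMSO-dissolved compounds for 5 h at 37 C following overnight plating.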

[19] = qHTS assay for small molecule activators of the heat shock response signaling pathway (AID 743210; active = well fitted activation curve with a large enough effect in the signal ratio in the repeat runs, with a control signal flat, not every such curve was filed as active; the % refers to the signal ratio;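 also: HeLa cells with beta-lactamase reporter driven by heat shock elements; series mostly up to about 63 µM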)
How it was run: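 HeLa HSE-bla cells, overnight plating; cpd in DMSO 5 h, 37 C; LiveBLAzer B/G FRET substrate 2.5 h RT; fluorescence intensity read.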

Measured: Potency

C=C[Si](OC)(OC)OC
inactive: all assays above

CCCC(C)C(=O)O (configuration not stated)
not listed: [18]
inactive: all other assays above

COC(=O)CCCCCCCCC(=O)OC
not listed: [17]
inactive: all other assays above

CCC(C)(C)C1CCC(OC)CC1 (configuration not stated)
inactive: all assays above

CC1CCN(CCCC(=O)c2ccc(F)cc2)CC1
not listed: [15]
inactive: all other assays above

Oc1cc(O)c2c(c1)O[C@H](c1ccc(O)c(O)c1)[C@H](O)C2
not listed: [15] | [16]
inactive: all other assays above

OCC(CO)(CO)COCC(CO)(CO)CO
not listed: [14]
inactive: all other assays above

CC(C)[N+](C)(C)CC(O)COc1cccc2ccccc12 (configuration not stated)
not listed: [16]
inactive: all other assays above

C=C(C)C1CC=C(C)C(O)C1 (configuration not stated)
not listed: [14]
inactive: all other assays above

CC(C)(O)Cc1ccccc1
not listed: [14]
inactive: all other assays above

CC(C)CCOC(=O)CC(C)C
inactive: all assays above

COC(=O)c1ccc(C(=O)OC)c(C(=O)OC)c1
not listed: [15]
inactive: all other assays above

CC(C)(C)CC(C)(C)N
not listed: [14] | [17]
inactive: all other assays above

Nc1cc(N)cc(C(=O)O)c1
not listed: [16]
inactive: all other assays above

Nc1nc2c(ncn2CCC(CO)CO)c(=O)[nH]1
inactive: all assays above
